Experimental data published in PubChem BioAssay (NCATS).
Results filed as inconclusive are left out. Active and inactive are the calls of the source. Calls follow the shape of the dose curve; as a rule, active = well fitted inhibition curve with a large enough effect; inconclusive = small, poorly fitted or top-dose-only effect; inactive = flat fitted curve, though single readings scatter.

Tests used:
Assay in all cases: qHTS assay to identify novel small-molecules to repurpose for Merkel cell carcinoma treatment (AID 1296009); also: nearly all actives have a fitted effect of over 60% in size
Conditions in all cases: MCC and control cell lines, CellTiter-Glo viability, 72 h; series mostly up to 46 µM
[1] = tested on: MCC-26
Method in brief: (§1)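 CellTiter-Glo luminescence after 72 hr compound exposure at 37 degree celsius gave cell viability. Libraries NPC and MIPE were run as 8- and 11-point dose responses; RLUs normalized to DMSO (negative) and no-cell (cytotoxicity) controls.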

[2] = tested on: MKL-1
Method in brief: as §1

[3] = tested on: MKL-2
Method in brief: as §1

[4] = tested on: UISO
Method in brief: as §1

[5] = tested on: WaGa
Method in brief: as §1

Measured: Potency
Potency is read from the fitted curve at half-maximal effect.

CCOC(=O)C=C[C@H](C[C@@H]1CCNC1=O)NC(=O)[C@@H](CC(=O)[C@@H](NC(=O)c1cc(C)on1)C(C)C)Cc1ccc(F)cc1
inactive: [1] | [2] | [3] | [4] | [5]

CC(=O)NCC(=O)N1[C@H]2CC[C@H]1c1cc(Nc3ncc(C(F)(F)F)c(NC4CCC4)n3)ccc12
active: [1] 3720 nM | [2] 209 nM | [3] 23500 nM | [4] 7430 nM | [5] 264 nM

C[C@H](NCc1ccc2c(c1)nc(NC(=O)c1ccc(-c3cn[nH]c3)s1)n2CCc1ccccc1)C(C)(C)C
active: [1] 10500 nM | [2] 2350 nM | [3] 5900 nM | [4] 6620 nM | [5] 4690 nM

O=C1NC(=O)C(=Cc2ccc3nccc(-c4ccncc4)c3c2)S1
active: [1] 2960 nM | [2] 1480 nM | [3] 469 nM | [4] 743 nM | [5] 833 nM

Nc1cccc2c1C(=O)N(C1CCC(=O)NC1=O)C2=O (stereo not given)
inactive: [1] | [2] | [3] | [4] | [5]

CC(=O)NC(CS)C(=O)O (stereo not given)
inactive: [1] | [2] | [3] | [4] | [5]

C=C1C[C@@]2(O)O[C@@]3(C[C@H]2C(C)C)[C@H](C)CC[C@H]13
inactive: [1] | [2] | [3] | [4] | [5]

CN(C)CC[C@H](c1ccc(Cl)cc1)c1ccccn1
inactive: [1] | [2] | [3] | [4] | [5]

NC(=O)c1ncn([C@@H]2O[C@H](CO)[C@@H](O)[C@@H]2O)c1O
inactive: [1] | [2] | [3] | [4] | [5]

N#CC(=C(O)c1ccc(Cl)cc1Cl)c1nc2cc(Cl)ccc2c(=O)[nH]1
inactive: [1] | [2] | [3] | [4] | [5]

N#Cc1cc(NC(=O)Nc2nnc(-c3ccncc3)s2)ccc1-c1cn[nH]c1
inactive: [1] | [2] | [3] | [4] | [5]

Nc1ccn(C[C@@H](CO)OCP(=O)(O)O)c(=O)n1
inactive: [1] | [2] | [3] | [4] | [5]

CC[C@@]1([C@@H]2O[C@@H]([C@H]3O[C@@](O)(CO)[C@H](C)C[C@H]3C)C[C@H]2C)CC[C@H]([C@]2(C)CC[C@]3(C[C@H](O)[C@@H](C)[C@@H]([C@@H](C)[C@@H](OC)[C@H](C)C(=O)O)O3)O2)O1
active: [2] 512 nM | [3] 204 nM | [4] 512 nM | [5] 457 nM
inactive: [1]

C[C@@H]1CC[C@@]2(OC1)OC1CC3C4CC=C5CC(O)CCC5(C)C4CCC3(C)C1[C@@H]2C (stereo not given in full)
inactive: [1] | [2] | [3] | [4] | [5]

O=C1c2c(O)cccc2[C@@H]([C@@H]2O[C@H](CO)[C@@H](O)[C@H](O)[C@H]2O)c2cc(CO)cc(O)c21
inactive: [1] | [2] | [3] | [4] | [5]

CC(C)(O)CC[C@@H](O)[C@](C)(O)[C@H]1CC[C@@]2(O)C3=CC(=O)[C@@H]4C[C@@H](O)[C@@H](O)C[C@]4(C)[C@@H]3CC[C@]12C
inactive: [1] | [2] | [3] | [4] | [5]

NC1=N[C@H]2[C@H](CS[C@H]2CCCCC(=O)O)N1
inactive: [1] | [2] | [3] | [4] | [5]

OCC(O)C(O)C(O)CO (stereo not given)
inactive: [1] | [2] | [3] | [4] | [5]

CC(=O)N1CCN(c2ccc(OCc3nn(C)c(C)c3-c3cccc4c(CCCOc5cccc6ccccc56)c(C(=O)O)n(Cc5cccnc5)c34)cc2)CC1
active: [1] 16600 nM | [2] 3320 nM | [3] 296 nM | [4] 1180 nM | [5] 83.3 nM

Cc1cc(O)c2c(c1)C(=O)c1cccc(O)c1C2=O
inactive: [1] | [2] | [3] | [4] | [5]
